Rows were chosen to be rich in hits. Some 3.6% of all compounds tested hit in one or more screens of this group.
VDR inh – blocks the human vitamin D receptor; P11473; VDR-SRC2-3 peptide fluorescence polarization, 2 h; Potency, µM, most hits filed as inhibitors; 400,000 tested, 0.93% active; AID 504847
Target sequence (P11473 whole entry, looked up): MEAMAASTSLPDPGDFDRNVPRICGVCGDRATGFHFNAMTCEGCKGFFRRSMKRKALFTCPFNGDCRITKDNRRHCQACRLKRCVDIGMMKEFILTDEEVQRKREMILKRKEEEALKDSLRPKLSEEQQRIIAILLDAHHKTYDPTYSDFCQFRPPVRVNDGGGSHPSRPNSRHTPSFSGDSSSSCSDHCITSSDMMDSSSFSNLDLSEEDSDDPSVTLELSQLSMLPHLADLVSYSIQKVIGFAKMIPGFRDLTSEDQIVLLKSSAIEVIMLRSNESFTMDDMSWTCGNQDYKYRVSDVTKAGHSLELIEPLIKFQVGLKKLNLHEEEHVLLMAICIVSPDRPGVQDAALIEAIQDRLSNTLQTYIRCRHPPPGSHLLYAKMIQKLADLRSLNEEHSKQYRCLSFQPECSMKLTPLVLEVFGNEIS
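The screen uses fluorescence polarization to detect compounds that interfere with recruitment of the SRC2-3 coactivator peptide to VDR; plates are read after 2 h at room temperature.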
KAT2A inh – inhibitors of human GCN5L2 histone acetyltransferase; Q92830; GCN5L2 HAT assay, ThioGlo1 CoA-SH fluorescence; Potency, µM (top dose mostly 58.9 µM), usual class: inhibitors; 390,000 tested, 0.21% active
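ThioGlo1-coupled HAT assay: 20nM GCN5L2, 70uM acetyl-CoA, 75uM H3(1-25) peptide, pH 7.5. Fluorescence read at 340/540nm at start and after 20 min at room temperature.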
Rango-impB inh – inhibitors of Rango-importin beta complex formation. Q14974. Rango CFP/YFP FRET sensor + importin beta, 45 min. Potency, µM (titrated, usually from 92.2 µM). 340,000 tested, 0.031% active; calls by dose curve; note: nearly all actives have a fitted effect of over 15% in size
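Inhibition scored from the CFP 486 nm/YFP 530 nm FRET ratio 45 min after adding 0.125 microM importin beta to 50 nM Rango biosensor preincubated 5 min with compound (room temperature, PBS with DTT, Tween-20, BSA). No-importin wells as positive control.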
PI5P4K alpha inh – PI5P4K alpha (human) kinase inhibition; max response, %; 330,000 tested, 1.2% active; AID 652105; PI5P4Kalpha enzyme, ADP-Glo luminescence, 60 min; active compounds read low; P48426; active = max response of -50% or lower; inconclusive = between -30% and -50%; inactive = -30% or higher; note: value at the top dose of about 77 µM
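Controls without substrate or without enzyme flank wells where PI5P4Kalpha converts substrate using 5 microM ATP (final). Incubation lasts 60 minutes at room temperature; ADP formed is read by ADP-Glo luminescence.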
Rango dissoc inh – inhibition of RanGTP-driven Rango-importin beta dissociation. 340,000 tested, 0.071% active. Potency, µM (doses to about 46.1 µM). AID 540253. Biochemical FRET Rango-importin beta, RanGTP-induced dissociation. O95149+P62826; calls by dose curve; note: nearly all actives have a fitted effect of over 45% in size
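Rango/importin beta premix (0.1/0.25 uM final), PBS + 1 mM DTT + 0.02% Tween-20 + 0.1% BSA; cpd 5 min RT; FRET pre-read; + RanGTP-RCC1 (0.6 uM Ran, 2 mM GTP, 0.2 uM RCC1); 45 min RT; FRET post-read, ex 430, em 486/530 nm.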
PLK1 PBD block – PLK1 (human) polo-box domain binding inhibition. Plk1 PBD binding of FITC phosphopeptide, fluorescence polarization. Potency, µM, actives largely listed as inhibitors. 360,000 tested, 2.8% active; note: series mostly up to about 57 µM; nearly all actives have a fitted effect of over 65% in size
ADP-Glo interf – counter-screen for PI5P4K inhibitors: ADP-Glo detection interference, no enzyme; shares compounds with PI5P4K alpha inh; ADP-Glo detection counter-screen, luciferase luminescence, no enzyme; Potency, µM (top dose mostly 76.9 µM), hits mostly inhibitors; 1,100 tested, under 10 active
TbPYK confirm – confirmation of Trypanosoma brucei pyruvate kinase inhibitors | shares compounds with PLK1 PBD block | recombinant TbPYK, Kinase-Glo ATP luminescence | Potency, µM (doses to about 76.9 µM), hits mostly inhibitors | 890 tested, 67% active | AID 720569; note: nearly all actives have a fitted effect of over 70% in size
TbPYK orthogonal – inhibits T. brucei pyruvate kinase in orthogonal ADP-Glo assay; shares compounds with PLK1 PBD block; recombinant TbPYK, ADP-Glo luminescence, 60 min; Potency, µM (series often up to 76.9 µM), usual class: inhibitors; 890 tested, 62% active; AID 720584; note: nearly all actives have a fitted effect of over 75% in size
Hits are given with their value; 0 = inactive; ? = inconclusive; - = no result shown. Unless noted, calls come from the whole dose curve; as a rule, active = well fitted curve in the direction sought with a large enough effect; inconclusive = small, poorly fitted or top-dose-only effect, or another doubt; inactive = no such curve, though single readings can be large; an effect the other way counts as inactive or inconclusive.

SMILES | VDR inh | KAT2A inh | Rango-impB inh | PI5P4K alpha inh | Rango dissoc inh | PLK1 PBD block | TbPYK confirm | TbPYK orthogonal | others
CC[n+]1c(/C=C/C=C/c2ccc(N(C)C)cc2)sc2ccccc21 | 0 | 0 | 0 | ? | 0 | 0 | 32µM | 0
N#CCCn1cc(C(=O)NCc2ccccc2)c(-c2ccccc2)n1 | 0 | 0 | 0 | 0 | 0 | 0 | - | -
N#CCCn1cc(C=C2C(=O)NC(=O)NC2=O)c(-c2ccccc2)n1 | 0 | 0 | 0 | 0 | 0 | 2.7µM | 16µM | 32µM
COc1ccccc1NS(=O)(=O)c1cc(NC(=O)c2ccc(Cl)nc2)ccc1N1CCCC1 | ? | 0 | 0 | ? | 0 | 4.7µM | 4.5µM | 6.3µM
CN(CCc1cnn(C)c1)C(=O)C1CCC(=O)N(CC2CCCCC2)C1 (stereo not given) | 0 | ? | 0 | 0 | 0 | 0 | - | -
Cc1ccc(-n2nc(C)c3c2OC(N)=C(C#N)C3c2ccc(F)cc2)cc1 (stereo not given) | ? | 0 | 0 | - | 0 | ? | - | -
O=C1NC(=O)N(Cc2ccccc2)C(=O)/C1=C/c1cnn(-c2ccccc2)c1 | - | 0 | - | - | - | - | - | -
COc1ccc(Br)cc1C1SCC(=O)Nc2c1c(C)nn2-c1ccccc1C (stereo not given) | 0 | 0 | - | - | - | - | - | -
CCOC(=O)Nc1ccc(NCc2ccc(F)cc2)nc1N | 6.3µM | 0 | ? | -50 | ? | 7.5µM | 4.5µM | 11µM | ADP-Glo interf=0
NCC(N)C(=O)c1ccccc1 (stereo not given) | 0 | 0 | - | - | - | - | - | -
COc1ccc(S(=O)(=O)N(C)C[C@H]2OCCCC[C@@H](C)Oc3ccc(N(C)C)cc3C(=O)N([C@H](C)CO)C[C@@H]2C)cc1 | - | - | - | 0 | - | 0 | 2.5µM | 6.3µM
CN1CCN(C(=S)c2ccc([N+](=O)[O-])cc2)CC1 | ? | 0 | 0 | 0 | 0 | 5.3µM | 5µM | 13µM
O=C1NC(=O)N(c2ccccc2F)C(=O)/C1=C/c1ccc(Sc2nc3ccccc3[nH]2)o1 | ? | ? | ? | -86 | ? | ? | 14µM | 16µM
Cc1ccc(/C=C2\C(=O)NC(=S)N(c3ccccc3F)C2=O)s1 | ? | 0 | ? | -111 | ? | 1.2µM | 7.9µM | 11µM
COc1ccc(CN2C(=O)NC(=O)/C(=C\c3ccco3)C2=O)cc1 | 0 | ? | ? | -77 | 0 | 1.2µM | 28µM | ?
O=C1NC(=O)N(Cc2ccc(F)cc2)C(=O)/C1=C\c1ccc([N+](=O)[O-])s1 | ? | ? | ? | -79 | 0 | 2.7µM | 14µM | 16µM
O=C(Nc1ccccc1)N1CC[C@@]2(CCCNC2)C1 | 0 | 0 | - | - | - | - | - | -
Cc1ccc(/C=C2\C(=O)NC(=S)N(c3ccc(F)cc3)C2=O)s1 | 35µM | 0 | ? | -82 | 0 | 1.3µM | 13µM | ?
O=[N+]([O-])c1ccc(C(=Nc2ccccc2)N2CC2)cc1 | 0 | - | 0 | 0 | 0 | 0 | - | -
O=C1NC(=O)N(c2cccc(Cl)c2)C(=O)/C1=C\c1ccc(Sc2nc3ccccc3[nH]2)o1 | ? | ? | ? | -74 | ? | 2.7µM | 16µM | 16µM
Cc1o[nH]c(=O)c1CC(N)C(=O)O (stereo not given) | 0 | 0 | - | - | - | - | - | -
Cc1cc([C@@H]2CCCN2C)on1 | 0 | 0 | - | - | - | - | - | -
O=C1NC(=O)N(CCc2ccc(F)cc2)C(=O)/C1=C/c1ccco1 | 0 | 28µM | ? | -75 | 0 | 1.1µM | 32µM | ?
COc1ccc(CN2C(=O)NC(=O)/C(=C/c3ccc([N+](=O)[O-])s3)C2=O)cc1 | 22µM | ? | ? | -75 | 0 | 1.9µM | 18µM | 32µM
COc1cc(C=C2C(=O)NC(=O)NC2=O)ccc1OCc1ccc([N+](=O)[O-])cc1 | ? | 0 | 0 | ? | 0 | 6.7µM | 13µM | 28µM
SMILES | VDR inh | KAT2A inh | Rango-impB inh | PI5P4K alpha inh | Rango dissoc inh | PLK1 PBD block | TbPYK confirm | TbPYK orthogonal | others
O=C(Nc1cccc(Cl)c1)N1C[C@H]2C[C@@H](C1)c1cccc(=O)n1C2 | 0 | 0 | 0 | 0 | 0 | 0 | - | -
N#Cc1ccc(CN2CCCC3(CCN(C(=O)Oc4ccccc4)CC3)C2)cc1 | 0 | 0 | - | - | - | - | - | -
S=C(S)N1CCNCC1 | ? | 0 | - | - | - | - | - | -
C[C@]12CC[C@@H]3[C@@H](CCC4=CC(=O)CC[C@@H]43)[C@@H]1CC[C@@H]2OC(=O)CCc1ccccc1 | 0 | 0 | - | - | - | - | - | -
CC/C=C\C/C=C\C/C=C\C/C=C\C/C=C\CCCC(N)=O | 0 | - | - | - | - | - | - | -
CC1(C)[C@@H](O)C[C@H]2[C@](C)(O)[C@@H]3CC[C@H]4[C@@H](O)[C@@]3(C[C@@H](O)[C@@]21O)C[C@@]4(C)O | 0 | 0 | - | - | - | - | - | -
CC[n+]1c(/C=C/N(C)c2ccccc2)sc2ccc(Cl)cc21 | 0 | 0 | ? | - | 0 | 0 | - | -
C=CCN(C1=NCCN1)c1c(Cl)cccc1Cl | 0 | 0 | - | - | - | - | - | -
COc1ccc(N2C(=O)CS(=O)C(c3ccccc3)C2=O)cc1 (stereo not given) | 35µM | 0 | 0 | 0 | 0 | 2.4µM | 13µM | 25µM
Cc1ccc(OCCOc2cccc(C=C3C(=O)NC(=O)NC3=O)c2)cc1 | 40µM | 0 | ? | -78 | 0 | 2.7µM | ? | ?
Cn1c(O)c(/C=C2\C=c3ccccc3=NC2=O)c(=O)n(C)c1=O | 79µM | 0 | ? | 0 | 0 | ? | ? | 0
